In PubChem BioAssay (NCI):
Several values for one entry are separate records, joined by “and”; a condition that tells them apart may be missing. Equal entries are not always repeated. About 83,000 compounds went through this panel and 20% of them were active in at least one assay; those are over-represented in the sample as a whole.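 Step 1: grow cells in 96-well plates. Step 2: add test compound at a single concentration. Step 3: incubate 48 h. Step 4: record percent growth.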 Activity calls are given as the source filed them. The calls were made as follows: active = growth percent below 10; inactive = the rest.

Key:
Test in all cases: NCI-60 one-dose screen, 48 h (100 = growth as untreated, 0 = no growth, -100 = all killed)
[1] = tested on: NCI-H23 lung
[2] = tested on: NCI-H226 lung
[3] = tested on: NCI-H322M lung
[4] = tested on: HOP-62 NSCLC
[5] = tested on: NCI-H460 lung
[6] = tested on: HOP-92 NSCLC
[7] = tested on: NCI-H522 lung
[8] = tested on: A549/ATCC NSCLC
[9] = tested on: 786-0 renal
[10] = tested on: COLO 205 colon

Measured: growth

O=C(O)CCCc1ccc(N(CCCl)CCCl)cc1
active: [7]; 75 µM 0.62% | [9]; 75 µM 9.49%
inactive: [1]; 10 µM 102% and 79.4% | [1]; 75 µM 23.1% | [2]; 10 µM 78.7% and 88.2% | [2]; 75 µM 61.2% | [3]; 10 µM 98.7% and 112% | [3]; 75 µM 91.9% | [4]; 10 µM 90.1% and 91.6% | [4]; 75 µM 35% | [5]; 10 µM 86.6% and 54.5% | [5]; 75 µM 21% | [6]; 10 µM 95.3% and 40.2% | [6]; 75 µM 14.6% | [7]; 10 µM 87.2% and 59.6% | [8]; 10 µM 89.2% | [8]; 75 µM 46.1% | [9]; 10 µM 98.4% and 86.1% | [10]; 10 µM 104% and 105% | [10]; 75 µM 66.2%

C#Cc1cccc(Nc2nc(Cl)nc3cc(NC(=O)CF)ccc23)c1
inactive: [1]; 10 µM unless noted 80.2% | [2]; 10 µM unless noted 86.6% | [3]; 10 µM unless noted 80% | [4]; 10 µM unless noted 70% | [5]; 10 µM unless noted 29.4% | [6]; 10 µM unless noted 91.1% | [7]; 10 µM unless noted 28.9% | [8]; 10 µM unless noted 55.4% | [9]; 10 µM unless noted 92.9% | [10]; 10 µM unless noted 41.8%

O=C1NC(=O)C(=Cc2ccccc2)C(=O)N1
inactive: [1]; 10 µM unless noted 98.5% and 102% | [2]; 10 µM unless noted 96.1% and 101% | [3]; 10 µM unless noted 106% and 105% | [4]; 10 µM unless noted 94.9% and 92.6% | [5]; 10 µM unless noted 127% and 105% | [6]; 10 µM unless noted 85.9% and 109% | [7]; 10 µM unless noted 96.1% and 94.5% | [8]; 10 µM unless noted 101% and 91.4% | [9]; 10 µM unless noted 102% and 107% | [10]; 10 µM unless noted 135% and 109%

C[C@]12CCc3nc(-c4ccc(O)c(O)c4)sc3C1=CC[C@@H]1[C@@H]2CC[C@]2(C)C(=O)CC[C@@H]12
active: [7]; 10 µM unless noted 8.61%
inactive: [1]; 10 µM unless noted 69% | [2]; 10 µM unless noted 65% | [3]; 10 µM unless noted 80% | [4]; 10 µM unless noted 80.8% | [5]; 10 µM unless noted 93.8% | [6]; 10 µM unless noted 56.3% | [8]; 10 µM unless noted 61.2% | [9]; 10 µM unless noted 75.3% | [10]; 10 µM unless noted 55.4%

O=C1CN2CCC1CC2
inactive: [1]; 10 µM unless noted 101% | [2]; 10 µM unless noted 96.8% | [3]; 10 µM unless noted 99.3% | [4]; 10 µM unless noted 93.5% | [5]; 10 µM unless noted 115% | [6]; 10 µM unless noted 106% | [7]; 10 µM unless noted 90.3% | [8]; 10 µM unless noted 92.7% | [9]; 10 µM unless noted 88.9% | [10]; 10 µM unless noted 116%

O=C(CCCN1CCC2(CC1)C(=O)NCN2c1ccccc1)c1ccc(F)cc1
inactive: [1]; 10 µM unless noted 95.1% and 49.3% | [2]; 10 µM unless noted 117% and 102% | [3]; 10 µM unless noted 97.5% and 81.5% | [5]; 10 µM unless noted 108% and 94.1% | [6]; 10 µM unless noted 96.7% and 67.2% | [7]; 10 µM unless noted 108% and 80.4% | [8]; 10 µM unless noted 103% and 89.3% | [9]; 10 µM unless noted 101% and 88.3%
79.1% (inactive) and -10.2% (active): [4]; 10 µM unless noted
34.3% (inactive) and -64.9% (active): [10]; 10 µM unless noted

Oc1cc(N2CC2)c(O)cc1N1CC1
inactive: [3]; 10 µM unless noted 20.4% | [9]; 10 µM unless noted 22.3%
active: [1]; 10 µM unless noted -37.9% | [2]; 10 µM unless noted -16.4% | [4]; 10 µM unless noted -12.8% | [5]; 10 µM unless noted -14.6% | [6]; 10 µM unless noted 5.86% | [7]; 10 µM unless noted -74.7% | [8]; 10 µM unless noted -1.9% | [10]; 10 µM unless noted -72.7%

CN(C)c1ccc(N)cc1
inactive: [1]; 10 µM unless noted 96.6% and 10.7% | [2]; 10 µM unless noted 101% and 82.3% | [3]; 10 µM unless noted 95.3% and 111% | [4]; 10 µM unless noted 93.7% and 47.1% | [5]; 10 µM unless noted 103% and 54.2% | [6]; 10 µM unless noted 98.1% and 41.6% | [7]; 10 µM unless noted 85.1% | [8]; 10 µM unless noted 97.2% and 33.1% | [9]; 10 µM unless noted 109% | [10]; 10 µM unless noted 103% and 43.1%

CN(C)[C@@H]1C(=O)C(C(N)=O)=C(O)[C@@]2(O)C(=O)C3=C(O)c4c(O)ccc(Cl)c4[C@@](C)(O)[C@H]3C[C@@H]12
inactive: [1]; 10 µM unless noted 99.6% and 88.6% | [2]; 10 µM unless noted 93.3% and 95.3% | [3]; 10 µM unless noted 84.8% and 105% | [4]; 10 µM unless noted 90.3% | [5]; 10 µM unless noted 88.9% and 101% | [6]; 10 µM unless noted 75.7% and 11.8% | [7]; 10 µM unless noted 79.4% and 32.7% | [8]; 10 µM unless noted 97% | [9]; 10 µM unless noted 91.3% and 71.2% | [10]; 10 µM unless noted 92.8% and 97.8%

CC1=CC(=O)CCC12CCOC2=O (stereo not given)
inactive: [1]; 10 µM unless noted 102% | [2]; 10 µM unless noted 101% | [3]; 10 µM unless noted 96.4% | [4]; 10 µM unless noted 99.5% | [5]; 10 µM unless noted 102% | [6]; 10 µM unless noted 102% | [7]; 10 µM unless noted 96.1% | [8]; 10 µM unless noted 97.8% | [9]; 10 µM unless noted 93.9% | [10]; 10 µM unless noted 116%

C[C@]12CC[C@H]3[C@@H](C[C@@H]4SC(Nc5cccc(F)c5)=N[C@@]45CC(=O)CC[C@]35C)[C@@H]1CCC2=O
inactive: [1]; 10 µM unless noted 55.1% | [2]; 10 µM unless noted 71.9% | [3]; 10 µM unless noted 55.8% | [4]; 10 µM unless noted 20.4% | [5]; 10 µM unless noted 52% | [6]; 10 µM unless noted 68.9% | [8]; 10 µM unless noted 35.4% | [10]; 10 µM unless noted 47.6%
active: [7]; 10 µM unless noted -43.7% | [9]; 10 µM unless noted -13.9%

Oc1ccc(O)c(Cl)c1
inactive: [1]; 10 µM unless noted 96.2% and 88.3% | [2]; 10 µM unless noted 94.5% and 98.5% | [3]; 10 µM unless noted 109% and 98.2% | [4]; 10 µM unless noted 109% | [5]; 10 µM unless noted 99.7% and 102% | [6]; 10 µM unless noted 87.6% and 102% | [8]; 10 µM unless noted 92.5% and 111% | [9]; 10 µM unless noted 108% and 112% | [10]; 10 µM unless noted 109% and 99.8%
active: [7]; 10 µM unless noted -92.2% and -1.35%

Cc1ccc(S(=O)(=O)n2cc([C@@]3(O)C[C@H](CSC#N)OC3=O)c3ccccc32)cc1
active: [6]; 10 µM unless noted -28.2%
inactive: [1]; 10 µM unless noted 82% | [2]; 10 µM unless noted 85.3% | [3]; 10 µM unless noted 106% | [4]; 10 µM unless noted 100% | [5]; 10 µM unless noted 86.3% | [7]; 10 µM unless noted 86.3% | [8]; 10 µM unless noted 70.6% | [9]; 10 µM unless noted 95.6% | [10]; 10 µM unless noted 59.2%

C[C@]12CC[C@H]3[C@@H](C[C@@H]4SC(Nc5ccccc5)=N[C@@]45C/C(=N/O)CC[C@]35C)[C@@H]1CCC2=O
inactive: [1]; 10 µM unless noted 79.5% | [2]; 10 µM unless noted 114% | [3]; 10 µM unless noted 94.5% | [4]; 10 µM unless noted 94% | [5]; 10 µM unless noted 56.4% | [6]; 10 µM unless noted 107% | [7]; 10 µM unless noted 71.5% | [8]; 10 µM unless noted 88.9% | [9]; 10 µM unless noted 18.4% | [10]; 10 µM unless noted 97%

C[N+]1(CC#CC[N+]2(C)CCCC2)CCCC1
inactive: [1]; 10 µM unless noted 111% | [2]; 10 µM unless noted 91.1% | [3]; 10 µM unless noted 99.8% | [4]; 10 µM unless noted 105% | [5]; 10 µM unless noted 106% | [6]; 10 µM unless noted 90.6% | [7]; 10 µM unless noted 99.5% | [8]; 10 µM unless noted 107% | [9]; 10 µM unless noted 99.2% | [10]; 10 µM unless noted 103%

CN1C2CCC1[C@@H](COC(=O)c1ccccc1)[C@@H](O)C2 (stereo not given in full)
inactive: [1]; 10 µM unless noted 108% | [2]; 10 µM unless noted 99.6% | [3]; 10 µM unless noted 119% | [4]; 10 µM unless noted 99.7% | [5]; 10 µM unless noted 113% | [6]; 10 µM unless noted 69.9% | [7]; 10 µM unless noted 64.9% | [8]; 10 µM unless noted 99.2% | [9]; 10 µM unless noted 108% | [10]; 10 µM unless noted 129%

NC1CN2CCC1CC2 (stereo not given)
inactive: [1]; 10 µM unless noted 98.7% | [2]; 10 µM unless noted 101% | [3]; 10 µM unless noted 96.5% | [4]; 10 µM unless noted 101% | [5]; 10 µM unless noted 109% | [6]; 10 µM unless noted 77.7% | [7]; 10 µM unless noted 97.9% | [8]; 10 µM unless noted 105% | [9]; 10 µM unless noted 89.4% | [10]; 10 µM unless noted 104%

C[C@]12CC[C@H]3[C@@H](CC=C4c5nc(-c6ccc(Br)cc6)sc5CC[C@@]43C)[C@@H]1CC[C@@H]2O
inactive: [1]; 10 µM unless noted 88.4% | [2]; 10 µM unless noted 100% | [3]; 10 µM unless noted 94.7% | [4]; 10 µM unless noted 106% | [5]; 10 µM unless noted 106% | [6]; 10 µM unless noted 130% | [7]; 10 µM unless noted 97.5% | [8]; 10 µM unless noted 106% | [9]; 10 µM unless noted 45% | [10]; 10 µM unless noted 119%

C=CC[PH+](c1ccccc1)c1ccccc1.C=CC[PH+](c1ccccc1)c1ccccc1.[Pt+2].[S-]c1ncccn1.[S-]c1ncccn1
inactive: [1]; 10 µM unless noted 36.6% | [3]; 10 µM unless noted 85.1% | [4]; 10 µM unless noted 90.3% | [5]; 10 µM unless noted 91.6% | [8]; 10 µM unless noted 71.4% | [9]; 10 µM unless noted 19.6%
active: [2]; 10 µM unless noted 3.04% | [6]; 10 µM unless noted -7.37% | [7]; 10 µM unless noted -46.1% | [10]; 10 µM unless noted -11.5%

COC(=O)C1=CCCN(C)C1
inactive: [1]; 10 µM unless noted 104% and 101% | [2]; 10 µM unless noted 100% and 101% | [3]; 10 µM unless noted 96.2% and 82.7% | [4]; 10 µM unless noted 109% | [5]; 10 µM unless noted 110% and 106% | [6]; 10 µM unless noted 76.9% | [7]; 10 µM unless noted 96.8% and 73.1% | [8]; 10 µM unless noted 101% | [9]; 10 µM unless noted 100% and 101% | [10]; 10 µM unless noted 114% and 121%

O=[P+](O)c1cccnc1
inactive: [1]; 10 µM unless noted 103% | [2]; 10 µM unless noted 105% | [3]; 10 µM unless noted 94.9% | [4]; 10 µM unless noted 90.3% | [5]; 10 µM unless noted 107% | [6]; 10 µM unless noted 109% | [7]; 10 µM unless noted 75.7% | [8]; 10 µM unless noted 101% | [9]; 10 µM unless noted 98.2% | [10]; 10 µM unless noted 102%

COc1ccc2c(c1)c(-c1nc(-c3c[nH]c4ncccc34)cs1)cn2CCCCN1CCOCC1
inactive: [1]; 10 µM unless noted 69.9% | [2]; 10 µM unless noted 70.3% | [3]; 10 µM unless noted 57.2% | [4]; 10 µM unless noted 37.1% | [6]; 10 µM unless noted 43% | [7]; 10 µM unless noted 39.9% | [8]; 10 µM unless noted 49.7%
active: [5]; 10 µM unless noted 4.29% | [9]; 10 µM unless noted -43.7% | [10]; 10 µM unless noted -100%
